Results on 40 compounds are retold here after PubChem BioAssay (NCATS).

Molecules are shown by their SMILES. Several values for one entry are separate records, joined by “and”; a condition that tells them apart may be missing. Equal entries are not always repeated. Records with an inconclusive call do not appear. A call without a number means that no potency is given here. Activity calls are given as the source filed them. Calls follow the shape of the dose curve; as a rule, active = well fitted cell-killing curve with a large enough effect; inconclusive = small, poorly fitted or top-dose-only effect; inactive = flat fitted curve, though single readings scatter.
Potency is read from the fitted curve at half-maximal effect.

The test in a line: qHTS of pediatric cancer cell lines to identify multiple opportunities for drug repurposing: Primary screen for TC32 cells (AID 1347089). Also: nearly all actives have a fitted effect of over 60% in size. The following applies: TC32 Ewing sarcoma viability, CellTiter-Glo luminescence, 48 h; series mostly up to 45.8 µM; activity change, negative = cytotoxic: at the top concentration. The source says:
Drug repurposing or repositioning has been offered as a strategy for drug development in oncology programs. This approach has special potential for childhood cancers and other rare or orphan diseases, where the expected return on new drug development has been a disincentive to pharmaceuticals.
In this project we exploit the poly-pharmacology of drugs to discover new indications via phenotypic screening of a panel of 19 well-characterized cell lines derived from solid tumors seen in children and adolescents. The goal is to identify approved drugs with previously unrecognized anticancer properties that has the potential to reveal new mechanisms and biological processes involved in carcinogenesis or drug resistance. We employed a titration-based paradigm (quantitative high-throughput screening or qHTS), where all compounds were tested at multiple concentrations for their effect on cell viability. Concentration-response curves (CRCs) were derived directly from the primary screen, and both potency and efficacy values were used to identify compounds with robust bioactivity profiles. We screened the NIH Chemical Genomics Center (NCGC) Pharmaceutical Collection (NPC) and Mechanism Interrogation Plate (MIPE) small molecule collections of approved and investigational compounds against these cell lines; and measured metabolically active cells after 48 hours of compound treatment as a proxy for cell viability.
Assay Submitter: Nathalia J. Martinez, National Center for Advancing Translational Sciences, National Institutes of Health, Rockville, MD, USA; email: natalia.martinez@nih.gov
[1] Shen, M et al. Quantitative high-throughput phenotypic screening of pediatric cancer cell lines identifies multiple opportunities for drug repurposing. Oncotarget 2017 Dec 19;9(4):4758-4772. PMID 29435139.
The cells were obtained from University of North Carolina (UNC), Pediatric Preclinical Testing Program (PPT), and Coriell Institute (CI).
qHTS cell viability assay:
Cells were assayed in growth media at a density of 500-1,000 cells/well. Five microliters of cells were dispensed into 1,536-well, white, solid-bottom, TC-treated plates (Greiner Bio One) using a multidrop dispenser and incubated at 37 degrees C, 5% CO2, under a humidified atmosphere for 5 hours. Twenty-three nanoliters of compounds and controls (neutral control DMSO or positive control bortezomib at final concentration of 2.3 uM) were subsequently transferred by Kalypsys pintool. For primary screens, the MIPE collection was tested at 11-point dilutions (final concentrations range from 0.78 nM to 46 µM) and the NPC collection at 8-point dilutions (final concentrations range from 0.59 nM to 46 µM). Compounds tested in follow-up screens were assayed at 11-point dilutions. Cells were incubated for 48 hours, followed by addition of 3 uL of CellTiter-Glo (Promega). After a 15min incubation at room temperature, samples were analyzed for luminescence intensity using a ViewLux High-throughput CCD imager equipped with clear filters.
For `CCCOc1ccc(C(=O)OCCN(CC)CC)cc1N`, the Potency result was “inactive”.
Still for that read-out and setting: under `COC(=O)Nc1nc2ccc(Sc3ccccc3)cc2[nH]1` stands 1.33 µM (active) and 2.62 µM (active); under `O=C(O)c1cn(C2CC2)c2cc(N3CCNCC3)c(F)cc2c1=O`, “inactive”.
For the compound `CCOC(=O)[C@H](CCc1ccccc1)N[C@H]1CS[C@H](c2cccs2)CN(CC(=O)O)C1=O`, the “activity change, negative = cytotoxic” value was 14.3% (inactive).
As for `CCn1cc(C(=O)O)c(=O)c2cc(F)c(N3CCN(C)CC3)cc21`, the Potency entry was “inactive”.
Same read-out and setting: under `Cc1cccc(Nc2ccncc2S(=O)(=O)NC(=O)NC(C)C)c1` stands “inactive”; under `O=S(=O)(O)CCS`, “inactive”.
The same measure, in the same setting: the result for `CN1CCN(c2c(F)cc3c(=O)c(C(=O)O)cn(CCF)c3c2F)CC1` reads “inactive”.
As to `CC(C)(C)NC(=O)[C@H]1CC[C@H]2[C@@H]3CC[C@H]4NC(=O)C=C[C@]4(C)[C@H]3CC[C@]12C`, the Potency entry was “inactive”.
On to `COc1cc2nc(N3CCCN(C)CC3)nc(NC3CCN(Cc4ccccc4)CC3)c2cc1OC`, for which the Potency was 20.8 µM (active).
`CC(C)OC(=O)C(C(=O)OC(C)C)=C1SC=CS1`: the Potency entry was “inactive”.
Same read-out and setting: the result for `Cn1c(=O)c2c(ncn2CC(O)CO)n(C)c1=O` (stereo not given) reads “inactive”; that for `CC(C(=O)O)c1ccc2c(c1)CC(=O)c1ccccc1S2` (stereo not given), “inactive”; that for `CCn1cc(C(=O)O)c(=O)c2cc(F)c(N3CCNCC3)cc21`, “inactive”.
On to `CC(N)C12CC3CC(CC(C3)C1)C2` (stereo not given), for which the Potency result was “inactive”.
Take `OC(Cn1cncn1)(Cn1cncn1)c1ccc(F)cc1F`: the Potency result is “inactive”.
Turning to `COc1cc2ncnc(Nc3cccc(Cl)c3)c2cc1OC`, the “activity change, negative = cytotoxic” value was -2.52% (inactive).
As to `COCCCOc1cc(C[C@@H](C[C@H](N)[C@@H](O)C[C@H](C(=O)NCC(C)(C)C(N)=O)C(C)C)C(C)C)ccc1OC`, the Potency result is “inactive”.
Take `COC(=O)Nc1nc2ccc(C(=O)c3ccccc3)cc2[nH]1`: the Potency is 210 nM (active) and 3.3 µM (active).
In the case of `CC(C)C[C@H](NC(=O)[C@H](CCc1ccccc1)NC(=O)CN1CCOCC1)C(=O)N[C@@H](Cc1ccccc1)C(=O)N[C@@H](CC(C)C)C(=O)[C@@]1(C)CO1`, the Potency was 23.6 nM (active) and 147 nM (active).
On the same count and under the same terms, under `CC1(C)[C@H](C(=O)O)N2C(=O)C[C@H]2S1(=O)=O` stands “inactive”; under `Nc1nc(N)nc(-c2cc(Cl)ccc2Cl)n1`, “inactive”.
Consider `COc1ccccc1OCC(O)COC(N)=O` (stereo not given), for which the Potency entry was “inactive”.
Turning to `NCCCC(O)(P(=O)(O)O)P(=O)(O)O`, the Potency result was “inactive”.
Regarding `CO[C@@]12[C@H](COC(N)=O)C3=C(C(=O)C(C)=C(N)C3=O)N1C[C@@H]1N[C@@H]12`, the Potency result is “inactive”.
Consider `COc1cc2c(Nc3ccc(Br)cc3F)ncnc2cc1OCC1CCN(C)CC1`, for which the “activity change, negative = cytotoxic” value was -1.19% (inactive).
Consider `CCCCc1oc2ccc(NS(C)(=O)=O)cc2c1C(=O)c1ccc(OCCCN(CCCC)CCCC)cc1`, for which the “activity change, negative = cytotoxic” value is 2.85% (inactive).
For the compound `C#CCN[C@@H]1CCc2ccccc21`, the Potency result was “inactive”.
In the case of `CC(=O)Oc1ccccc1C(=O)Nc1ncc([N+](=O)[O-])s1`, the Potency result was “inactive”.
Turning to `CCN(CC)CC#CCOC(=O)C(O)(c1ccccc1)C1CCCCC1` (stereo not given), the “activity change, negative = cytotoxic” value was 9.49% (inactive).
On to `CCOC(=O)c1ccc(OC(=O)CCCCCN=C(N)N)cc1`, for which the Potency result is “inactive”.
In the case of `O=C(O)c1cccnc1`, the Potency result was “inactive”.
On the same count and under the same terms, the result for `COc1cc([C@@H]2c3cc4c(cc3[C@H](O)[C@H]3COC(=O)[C@H]23)OCO4)cc(OC)c1OC` reads 167 nM (active) and 5.2 nM (active); that for `Cc1cccc(N(C)C(=S)Oc2ccc3ccccc3c2)c1`, “inactive”; that for `COc1ccc(-c2ccc3cc(C(=O)O)ccc3c2)cc1C12CC3CC(CC(C3)C1)C2`, “inactive”.
Turning to `CCN(C)C(=O)Oc1cccc([C@H](C)N(C)C)c1`, the Potency result was “inactive”.
The same measure, in the same setting: the result for `Nc1nc(F)nc2c1ncn2[C@@H]1O[C@H](CO)[C@@H](O)[C@@H]1O` reads 18.7 µM (active) and 2.62 µM (active).
As to `C[C@@H]1C[C@H]2[C@@H]3CCC4=CC(=O)C=C[C@]4(C)[C@@]3(Cl)[C@@H](O)C[C@]2(C)[C@@]1(OC(=O)c1ccco1)C(=O)CCl`, the Potency entry is “inactive”.
On the same count and under the same terms, the result for `CC[C@H](C)C(=O)O[C@H]1C[C@@H](C)C=C2C=C[C@H](C)[C@H](CC[C@@H]3C[C@@H](O)CC(=O)O3)[C@H]21` reads “inactive”; that for `CC(=O)CC(c1ccccc1)c1c(O)c2ccccc2oc1=O` (stereo not given), “inactive”.
